Values joined by “and” are separate entries in the source; they are usually repeats but may differ in a detail not shown here. Equal values may be shown once. Unmarked numbers belong to inactive results. Records with an inconclusive call do not appear. Active and inactive are the calls of the source. Unless noted, the call rests on the fitted dose curve; in most records, active means well fitted curve in the direction sought with a large enough effect; inconclusive means small, poorly fitted or top-dose-only effect, or another doubt; inactive means no such curve, though single readings can be large; an effect the other way counts as inactive or inconclusive. Where a SMILES comes first, the peptide text is derived from it. Bridges are numbered along the chain shown (N, C = ends). [ ]: non-standard residue; d: D form. The star is where a group is joined. Dab(CH2SO3H) = N[C@@H](CCNCS(=O)(=O)O)C(=O)O; X3 = CC[C@@H](C)CCCCC(=O)*; Dab = NCC[C@H](N)C(=O)O
Key:
astro = control astrocytes; experiment: Drug repurposing screens with cells derived from glioblastoma tumor samples (AID 1345199); settings: viability, ATP luminescence, 48 h; series mostly up to 45.9 µM; further: nearly all actives have a fitted effect of over 40% in size; further: potency means the concentration at half of the fitted maximal effect; on activity, negative = cell killing: on the % scale 0 is the no-effect control and ±100 the full control effect
In short: (§1)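 Primary testing used CD133+ neurospheres from four GBM patients, seven concentrations, 48 h exposure and ATP-based viability; confirmation added three slower-growing patient lines.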

[1] = as above; settings: GBM patient neurospheres viability, ATP luminescence, 48 h
In short: as §1

[2] = qHTS assay to identify inhibitors of the type 1 interferon - major histocompatibility complex class I in skeletal muscle: Counter screen cell viability and HiBit confirmation (AID 1347412); settings: iHSKM muscle cells + IFN-b, HiBiT or CellTiter-Glo, 24 h; for activity change, negative = inhibition: Viability, at 45.9 µM (top of the series); further: potency means the concentration at half of the fitted maximal effect; on activity change, negative = inhibition: on the % scale 0 is the no-effect control and ±100 the full control effect; on all read-outs here: nearly all actives have a fitted effect of over 60% in size
In short: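 Luminescence read-out: Nano-Glo HiBiT lytic signal from C-terminally HiBiT-tagged HLA-B in CRISPR-edited human myoblasts, plus CellTiter Glo ATP as viability counter screen. IFN-beta 4.0 ng/ml; 24 hrs treatment at 37 C, 5% CO2.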

[3] = target: Nuclear receptor subfamily 1 group I member 2 (Rattus norvegicus) (UniProt Q9R1A7); experiment: qHTS assay for small molecule activators of the rat pregnane X receptor (rPXR) signaling pathway (AID 651751; call rule not given here; further: 0% is about no effect); settings: rPXR reporter cells, luciferase (One-Glo), 24 h
Sequence of Nuclear receptor subfamily 1 group I member 2 (Rattus norvegicus) (Q9R1A7 whole entry, looked up): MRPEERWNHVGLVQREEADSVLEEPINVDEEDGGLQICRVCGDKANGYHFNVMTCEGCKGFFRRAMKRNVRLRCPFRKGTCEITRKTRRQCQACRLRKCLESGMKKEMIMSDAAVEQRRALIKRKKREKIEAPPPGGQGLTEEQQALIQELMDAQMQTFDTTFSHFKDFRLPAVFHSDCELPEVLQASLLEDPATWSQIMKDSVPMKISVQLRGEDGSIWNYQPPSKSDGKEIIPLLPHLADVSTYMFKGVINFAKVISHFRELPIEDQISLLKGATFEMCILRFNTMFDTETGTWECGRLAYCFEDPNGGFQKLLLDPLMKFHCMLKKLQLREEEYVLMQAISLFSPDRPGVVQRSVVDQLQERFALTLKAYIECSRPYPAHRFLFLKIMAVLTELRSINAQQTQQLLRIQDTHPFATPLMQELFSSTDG

[4] = qHTS assay for small molecule activators of the human pregnane X receptor (PXR) signaling pathway (AID 720659; call rule not given here; further: 0% is about no effect)
[5] = at 45.9 µM (top of the series), tumour line B
[6] = at 46.1 µM (top of the series), tumour line C
[7] = at 45.9 µM (top of the series), tumour line D
[8] = at 20 µM (top of the series), tumour line C
[9] = at 46 µM (top of the series), tumour line A

SMILES: CC[C@@]1(O)C(=O)OCc2c1cc1n(c2=O)Cc2cc3c([N+](=O)[O-])cccc3nc2-1
- Potency (astro): 1.26 µM (active)

SMILES: Clc1cc(Cl)c(OCC#CI)cc1Cl
- Potency (astro): inactive

SMILES: CCC(=O)NCCC1CCc2ccc3c(c21)CCO3 (stereo unspecified)
- activity, negative = cell killing [1, 5]: -16.2%
- activity, negative = cell killing [1, 6]: -14.5%
- Potency ([1]; tumour line A): 11.2 µM (active)
- Potency (astro): inactive

SMILES: C[C@@H]1CCN(C(=O)CC#N)C[C@@H]1N(C)c1ncnc2[nH]ccc12
- activity change, negative = inhibition [2]: -5.51%

SMILES: CCCCCCCC/C=C\CCCCCCCC(=O)O
- activity, negative = cell killing [1, 5]: 3.38%
- activity, negative = cell killing [1, 7]: -14.1%
- activity, negative = cell killing [1, 6]: 14.2%
- Potency (astro): inactive
- max response [3]: 0.673% and 2.82%
- outcome [4]: inactive

SMILES: CCCCCCCCCCCC[n+]1ccc2ccccc2c1
- Potency (astro): 5.01 µM (active)

SMILES: O=C(Nc1ccc(Br)cc1)c1cc(Br)c(Br)s1
- Potency (astro): 11.2 µM (active)

SMILES: CCN(CC)Cc1cc(Nc2ccnc3cc(Cl)ccc23)ccc1O
- activity, negative = cell killing [1, 8]: -18.3%
- Potency ([1]; tumour line A): 12.6 µM (active)
- Potency ([1]; tumour line D): 14.1 µM (active)
- Potency (astro): inactive

SMILES: C=C[C@]1(C)C[C@@H](OC(=O)CSC(C)(C)CNC(=O)[C@H](N)C(C)C)[C@]2(C)[C@H](C)CC[C@]3(CCC(=O)[C@H]32)[C@@H](C)[C@@H]1O
- Potency (astro): inactive

SMILES: O=S(=O)(O)c1cc(O)c2c(N=Nc3ccc(Nc4ccccc4)c4c(S(=O)(=O)O)cccc34)cc(S(=O)(=O)O)cc2c1
- Potency (astro): 14.1 µM (active)

SMILES: CC(=O)Oc1c(C)cc(OCC(O)CNC(C)C)c(C)c1C (stereo unspecified)
- activity, negative = cell killing [1, 5]: -11.9%
- activity, negative = cell killing [1, 7]: 5.15%
- activity, negative = cell killing [1, 6]: 13.3%
- Potency (astro): inactive

SMILES: Cc1cc(/C=C/c2ccc3cc(N(C)C)ccc3[n+]2C)c(C)n1-c1ccccc1
- activity, negative = cell killing [1, 8]: -11.8%
- Potency (astro): 11.2 µM (active)

SMILES: O=CCCCC=O
- activity, negative = cell killing [1, 5]: -2.9%
- activity, negative = cell killing [1, 7]: -3.77%
- activity, negative = cell killing [1, 6]: -3.46%
- max response [3]: 2.91%
- outcome [4]: inactive

SMILES: CC1(C)C(C=C(Cl)Cl)C1C(=O)OCc1cccc(Oc2ccccc2)c1 (stereo unspecified)
- activity, negative = cell killing [1, 5]: -14.8%
- activity, negative = cell killing [1, 7]: -15.5%
- activity, negative = cell killing [1, 6]: 6.86%
- Potency (astro): inactive

SMILES: COc1cc2c(cc1O)CCN[C@]21CS[C@@H]2c3c(OC(C)=O)c(C)c4c(c3[C@H](COC1=O)N1[C@@H]2[C@H]2c3c(cc(C)c(OC)c3O)C[C@@H]([C@@H]1O)N2C)OCO4
- Potency (astro): 8.91 µM (active) and 14.1 µM (active)

SMILES: CCC(=O)OCC(=O)[C@@]1(OC(=O)CC)[C@H](C)C[C@H]2[C@H]3[C@H]([C@@H](O)C[C@@]21C)[C@@]1(C)C=CC(=O)C=C1C[C@H]3Cl
- activity, negative = cell killing [1, 8]: -8.97%
- activity, negative = cell killing ([1]; at 21.2 µM (top of the series), tumour line B): -7.29%
- activity, negative = cell killing ([1]; at 21.2 µM (top of the series), tumour line D): -17.3%
- Potency (astro): inactive

SMILES: CC[C@@H](C)CCCCC(=O)N[C@@H](CCNCS(=O)(=O)O)C(=O)N[C@H](C(=O)N[C@@H](CCNCS(=O)(=O)O)C(=O)N[C@H]1CCNC(=O)[C@H]([C@@H](C)O)NC(=O)[C@H](CCNCS(=O)(=O)O)NC(=O)[C@H](CCNCS(=O)(=O)O)NC(=O)[C@H](CC(C)C)NC(=O)[C@@H](CC(C)C)NC(=O)[C@H](CCNCS(=O)(=O)O)NC1=O)[C@@H](C)O (X3-[Dab(CH2SO3H)]T[Dab(CH2SO3H)][Dab][Dab(CH2SO3H)][dL]L[Dab(CH2SO3H)][Dab(CH2SO3H)]T; lactam 4-C)
- activity, negative = cell killing [1, 5]: -7.01%
- activity, negative = cell killing [1, 7]: 10.8%
- activity, negative = cell killing [1, 9]: -16.2%
- Potency (astro): inactive

SMILES: C=C1CC[C@@H]2[C@](C)(CO)[C@H](O)CC[C@@]2(C)[C@@H]1C/C=C1/C(=O)OC[C@H]1O
- Potency ([2]; HiBiT): 12.5 µM (active)
- activity change, negative = inhibition [2]: -7.87%

SMILES: Cc1ccccc1
- activity, negative = cell killing [1, 5]: 6.08%
- activity, negative = cell killing [1, 7]: -15.8%
- activity, negative = cell killing [1, 6]: 2.61%
- max response [3]: -1.25% and 0.145%
- outcome [4]: inactive

SMILES: CO[C@H](C(=O)[C@@H](O)[C@@H](C)O)C1Cc2cc3cc(O[C@H]4C[C@@H](O[C@H]5C[C@@H](O)[C@H](O)[C@@H](C)O5)[C@@H](O)[C@@H](C)O4)c(C)c(O)c3c(O)c2C(=O)[C@H]1O[C@H]1C[C@@H](O[C@H]2C[C@@H](O[C@H]3C[C@](C)(O)[C@H](O)[C@@H](C)O3)[C@H](O)[C@@H](C)O2)[C@H](O)[C@@H](C)O1 (stereo partly specified)
- Potency (astro): 0.112 µM (active)

SMILES: CO[C@H]1C=CO[C@@]2(C)Oc3c(C)c(O)c4c(O)c(c5c(c4c3C2=O)=NC2(CCN(CC(C)C)CC2)N=5)NC(=O)/C(C)=C\C=C/[C@H](C)[C@H](O)[C@@H](C)[C@@H](O)[C@@H](C)[C@H](OC(C)=O)[C@@H]1C
- activity, negative = cell killing [1, 5]: -14.2%
- activity, negative = cell killing [1, 6]: 33.4%
- Potency ([1]; tumour line A): 10 µM (active)
- Potency (astro): inactive

SMILES: COC(C(=O)C(O)C(C)O)C1Cc2cc3cc(OC4CC(OC5CC(O)C(O)C(C)O5)C(O)C(C)O4)c(C)c(O)c3c(O)c2C(=O)C1OC1CC(OC2CC(OC3CC(C)(O)C(O)C(C)O3)C(O)C(C)O2)C(O)C(C)O1 (stereo unspecified)
- Potency (astro): 0.355 µM (active)

SMILES: CCCCC(=O)O[C@]1(C(=O)CO)[C@H](C)C[C@H]2[C@@H]3CCC4=CC(=O)C=C[C@]4(C)[C@@]3(F)[C@@H](O)C[C@@]21C
- activity, negative = cell killing [1, 5]: -7.12%
- activity, negative = cell killing [1, 7]: -22.7%
- activity, negative = cell killing [1, 6]: -23.5%
- Potency (astro): inactive

SMILES: C[C@H]1C[C@H]2[C@@H]3CCC4=CC(=O)C=C[C@]4(C)[C@@]3(F)[C@@H](O)C[C@]2(C)[C@@]1(O)C(=O)CO
- activity, negative = cell killing [1, 5]: -16%
- activity, negative = cell killing [1, 7]: -25%
- activity, negative = cell killing [1, 9]: -24.5%
- Potency (astro): inactive
